Experimental data published in PubChem BioAssay.
For some of these results: Entries with a potency or affinity are not part of this list. Calls of active or inactive are those of the source. Unless noted, the rule behind the calls is not given here.

Columns and labels:
[1] = antimalarial activity against Dd2 strain (AID 2302;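 active = growth inhibition above 50% at the single 2 µM test dose, taken to imply half-maximal potency below 2 µM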;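 note: 0% = DMSO untreated growth and 100% = chloroquine plus artemisinin killed control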); details: P. falciparum Dd2 in RBCs, LDH growth readout, 72 h; at 2 µM; stronger effect = higher value
[2] = human hepatoma cell viability loss – ATP luminescence, cytotoxicity control for P. falciparum antimalarial project, primary screen (AID 2303;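 active = inhibition above 50%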;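 note: 0% = DMSO wells and 100% = digitonin-killed cells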); details: HepG2 viability, 24-48 h, at 10 µM, stronger effect = higher value
[3] = target: L-lactate dehydrogenase (Plasmodium falciparum (isolate CDC / Honduras)) (UniProt Q27743); assay: PfLDH activity inhibition – cell lysate, 3D7 strain, counter-screen for P. falciparum growth inhibition project (AID 2304);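 note: 0% = vehicle and 100% = reference inhibitor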; details: P. falciparum 3D7 crude extract, LDH APAD/NBT absorbance; at 2 µM; stronger effect = higher value
[4] = inhibition of 3D7 malaria parasite growth – strain 3D7 (AID 2306);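 note: 0% = DMSO wells and 100% = chloroquine plus artemisinin control wells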; details: P. falciparum 3D7 erythrocytic growth, LDH absorbance, 72 h; at 2 µM; stronger effect = higher value
[5] = target: Calcium-dependent protein kinase 1 (Plasmodium falciparum (isolate 3D7)) (UniProt P62344); assay: PfCDPK1 kinase inhibitors, biochemical, TCAMS library (AID 1159585; cut-off not given, nearly all actives have IC50 up to about 0.98 µM;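 note: inhibitors leave more ATP so luminescence rises with inhibition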); details: recombinant PfCDPK1, Kinase-Glo ATP depletion luminescence
[6] = target: Plasmodium falciparum protein kinase 6 (PK6, PF3D7_1337100) (UniProt Q8IDW1); assay: PfPK6 kinase inhibitors, biochemical, TCAMS library (AID 1159586); details: recombinant PfPK6, Kinase-Glo ATP depletion luminescence
[7] = target: Protein kinase 7 (PK7), Plasmodium falciparum 3D7 (PF3D7_0213400) (UniProt Q7YTF7); assay: inhibition of Plasmodium PK7 catalytic activity – biochemical, TCAMS antimalarial set, Kinase-Glo luminescence (AID 1159587); details: recombinant PfPK7, Kinase-Glo ATP depletion luminescence
[8] = target: Calcium-dependent protein kinase 4 (Plasmodium falciparum (isolate 3D7)) (UniProt Q8IBS5); assay: PfCDPK4 kinase inhibitors, biochemical, TCAMS library (AID 1159588; cut-off not given, nearly all actives have IC50 up to about 0.91 µM); details: recombinant PfCDPK4, Kinase-Glo ATP depletion luminescence
Sequence of Calcium-dependent protein kinase 4 (Plasmodium falciparum (isolate 3D7)) (Q8IBS5 whole entry, looked up): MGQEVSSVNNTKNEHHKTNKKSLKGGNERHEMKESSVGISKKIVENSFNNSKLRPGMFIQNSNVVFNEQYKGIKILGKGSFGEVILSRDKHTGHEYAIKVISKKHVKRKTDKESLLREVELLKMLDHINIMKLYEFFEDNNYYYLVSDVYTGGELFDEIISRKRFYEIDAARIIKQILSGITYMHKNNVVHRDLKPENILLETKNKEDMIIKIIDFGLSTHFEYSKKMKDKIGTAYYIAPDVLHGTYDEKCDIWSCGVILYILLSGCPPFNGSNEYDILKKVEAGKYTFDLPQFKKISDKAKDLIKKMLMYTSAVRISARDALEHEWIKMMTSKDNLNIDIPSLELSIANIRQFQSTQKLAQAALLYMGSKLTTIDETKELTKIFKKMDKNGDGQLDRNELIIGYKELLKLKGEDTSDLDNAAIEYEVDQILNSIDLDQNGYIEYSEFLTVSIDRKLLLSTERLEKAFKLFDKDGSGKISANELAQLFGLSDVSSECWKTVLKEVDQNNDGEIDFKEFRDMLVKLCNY

Sequence of Calcium-dependent protein kinase 1 (Plasmodium falciparum (isolate 3D7)) (P62344 whole entry, looked up): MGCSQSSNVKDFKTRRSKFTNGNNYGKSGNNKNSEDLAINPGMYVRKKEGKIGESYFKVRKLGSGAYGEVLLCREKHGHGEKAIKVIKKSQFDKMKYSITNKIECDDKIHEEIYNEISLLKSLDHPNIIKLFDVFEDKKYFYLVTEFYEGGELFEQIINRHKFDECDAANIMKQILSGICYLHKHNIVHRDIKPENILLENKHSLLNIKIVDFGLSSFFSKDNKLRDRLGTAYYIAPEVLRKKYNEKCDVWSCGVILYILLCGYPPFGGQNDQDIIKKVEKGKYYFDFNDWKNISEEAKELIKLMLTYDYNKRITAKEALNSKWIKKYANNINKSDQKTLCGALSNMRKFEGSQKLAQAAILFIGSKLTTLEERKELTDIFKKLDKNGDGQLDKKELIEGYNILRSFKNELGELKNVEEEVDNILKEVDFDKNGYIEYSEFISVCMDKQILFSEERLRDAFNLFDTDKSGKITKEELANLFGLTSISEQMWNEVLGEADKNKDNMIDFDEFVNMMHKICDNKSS
Sequence of L-lactate dehydrogenase (Plasmodium falciparum (isolate CDC / Honduras)) (Q27743 whole entry, looked up): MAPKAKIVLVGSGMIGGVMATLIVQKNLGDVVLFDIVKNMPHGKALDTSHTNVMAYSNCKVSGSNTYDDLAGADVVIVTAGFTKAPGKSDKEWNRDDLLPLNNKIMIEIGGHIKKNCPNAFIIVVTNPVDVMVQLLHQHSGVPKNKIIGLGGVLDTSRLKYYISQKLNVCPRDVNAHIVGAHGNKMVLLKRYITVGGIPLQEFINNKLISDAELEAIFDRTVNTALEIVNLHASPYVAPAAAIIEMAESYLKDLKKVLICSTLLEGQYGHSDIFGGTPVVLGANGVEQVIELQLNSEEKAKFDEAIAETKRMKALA
Sequence of Protein kinase 7 (PK7), Plasmodium falciparum 3D7 (PF3D7_0213400) (Q7YTF7 1-343): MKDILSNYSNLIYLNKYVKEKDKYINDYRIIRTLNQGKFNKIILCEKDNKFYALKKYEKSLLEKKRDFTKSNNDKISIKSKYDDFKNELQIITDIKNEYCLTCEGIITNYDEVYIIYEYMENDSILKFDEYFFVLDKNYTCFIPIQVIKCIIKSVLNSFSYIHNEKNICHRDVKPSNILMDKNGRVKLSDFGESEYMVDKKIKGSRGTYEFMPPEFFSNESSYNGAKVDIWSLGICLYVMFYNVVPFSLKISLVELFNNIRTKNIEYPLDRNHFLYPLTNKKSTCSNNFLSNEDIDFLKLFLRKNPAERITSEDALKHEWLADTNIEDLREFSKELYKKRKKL
Sequence of Plasmodium falciparum protein kinase 6 (PK6, PF3D7_1337100) (Q8IDW1 1-305): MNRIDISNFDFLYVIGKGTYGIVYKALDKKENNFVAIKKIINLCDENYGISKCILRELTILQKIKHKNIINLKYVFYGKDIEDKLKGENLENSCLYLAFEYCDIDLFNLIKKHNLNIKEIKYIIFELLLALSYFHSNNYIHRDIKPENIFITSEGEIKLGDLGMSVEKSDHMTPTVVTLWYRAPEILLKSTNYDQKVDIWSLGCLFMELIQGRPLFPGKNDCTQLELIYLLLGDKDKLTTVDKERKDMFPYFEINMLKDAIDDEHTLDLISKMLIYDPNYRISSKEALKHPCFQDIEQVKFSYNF

O=C(Nc1ccc2nc3n(c(=O)c2c1)CCCCC3)C(=O)N1CCC(Cc2ccccc2)CC1
active: growth inhibition [1] 70% | growth inhibition [4] 91%
inactive: inhibition [2] 12% | inhibition [3] 0% | outcome [5] | outcome [6] | outcome [7] | outcome [8]

CN(C(=O)C(C)(C)Oc1ccc(Cl)cc1)C1CCN(CCCCCNC(=O)/C=C/c2ccc(Cl)c(Cl)c2)CC1
active: inhibition [2] 86% | growth inhibition [4] 96%
inactive: growth inhibition [1] 26% | inhibition [3] 0% | outcome [5] | outcome [6] | outcome [7] | outcome [8]

Cc1nc(-c2nc(NCCc3cnccn3)ncc2-c2ccsc2)sc1C
active: growth inhibition [4] 98%
inactive: growth inhibition [1] 40% | inhibition [2] -7% | inhibition [3] 0% | outcome [5] | outcome [6] | outcome [7] | outcome [8]

CC(C)Cn1cc(C2CCN(CCN3CCC(CNC(=O)c4ccc(NC(=O)c5cc(Cl)cc(Cl)c5)cc4)CC3)CC2)c2ccccc21
active: growth inhibition [1] 96% | inhibition [2] 53% | growth inhibition [4] 91%
inactive: inhibition [3] -2% | outcome [5] | outcome [6] | outcome [7] | outcome [8]

CN(C)CCN1CCN(Cc2ccc(-c3cccc(-c4nc5ccccc5[nH]4)c3)cc2)CC1
inactive: inhibition [2] 25% | inhibition [3] -7% | outcome [5] | outcome [6] | outcome [7] | outcome [8]
active: growth inhibition [1] 100% | growth inhibition [4] 102%

CCOc1ccc(C(C)NC(=O)c2cc(Cl)ccc2OC)cc1OCC (stereo not given)
active: growth inhibition [1] 99% | growth inhibition [4] 101%
inactive: inhibition [2] -1% | inhibition [3] -2% | outcome [5] | outcome [6] | outcome [7] | outcome [8]

COc1ccc2c(NN=Cc3c(OC)ccc4ccccc34)cc(C)nc2c1
active: growth inhibition [1] 85% | growth inhibition [4] 102%
inactive: inhibition [2] 7% | inhibition [3] 2% | outcome [5] | outcome [6] | outcome [7] | outcome [8]

CN(C)CCCn1cncc1-c1ccc2ncnc(Nc3ccc4c(cnn4Cc4ccccc4)c3)c2c1
inactive: inhibition [2] 17% | inhibition [3] -2% | outcome [5] | outcome [6] | outcome [7] | outcome [8]
active: growth inhibition [1] 77% | growth inhibition [4] 101%

Cc1ccc(C(=O)N2CCN(Cc3nccs3)CC2)cc1
inactive: growth inhibition [1] -2% | inhibition [2] -6% | inhibition [3] 0% | outcome [5] | outcome [6] | outcome [7] | outcome [8]
active: growth inhibition [4] 86%

Cc1ccc(C)c2sc(N3CCN(C(=O)c4ccc([N+](=O)[O-])o4)CC3)nc12
inactive: inhibition [2] -2% | inhibition [3] 2% | outcome [5] | outcome [6] | outcome [7] | outcome [8]
active: growth inhibition [1] 89% | growth inhibition [4] 96%

COc1ccc2nccc(NC(=O)N3CCC(NCCOc4cc(F)cc(F)c4)CC3)c2n1
active: growth inhibition [4] 86%
inactive: growth inhibition [1] 38% | inhibition [2] 14% | inhibition [3] -2% | outcome [5] | outcome [6] | outcome [7] | outcome [8]

CCCC(C)Nc1nc(C)cc(N[C@@H](Cc2ccccc2)C(=O)Nc2ccccc2)n1 (stereo not given in full)
active: growth inhibition [1] 67% | inhibition [2] 50% | growth inhibition [4] 100%
inactive: inhibition [3] -2% | outcome [5] | outcome [6] | outcome [7] | outcome [8]

CN(C)CCCOC(=O)c1cc2cc(-c3ccccc3)ccc2n1S(=O)(=O)Cc1ccccc1
inactive: inhibition [2] 13% | inhibition [3] -5% | outcome [5] | outcome [6] | outcome [7] | outcome [8]
active: growth inhibition [1] 70% | growth inhibition [4] 101%

CCc1cc(Br)c2c(c1)C(NCCCNc1cc(=O)c3ccccc3[nH]1)CCN2 (stereo not given)
active: growth inhibition [4] 94%
inactive: growth inhibition [1] 20% | inhibition [2] 13% | inhibition [3] -1% | outcome [5] | outcome [6] | outcome [7] | outcome [8]

Cc1cccc2[nH]c(-c3ccc(-c4cccc(NC(=O)C(=O)c5cccn5C)c4)cc3)nc12
active: growth inhibition [4] 98%
inactive: growth inhibition [1] 17% | inhibition [2] 30% | inhibition [3] 3% | outcome [5] | outcome [6] | outcome [7] | outcome [8]

N#Cc1cccc(Nc2nccc(NCC(O)c3cccc(C(F)(F)F)c3)n2)c1 (stereo not given)
active: growth inhibition [1] 84% | growth inhibition [4] 99%
inactive: inhibition [2] 4% | inhibition [3] -3% | outcome [5] | outcome [6] | outcome [7] | outcome [8]

Cc1cc(C(=O)Nc2ccc3c(ccn3C3CCCN(Cc4ccc(C(F)(F)F)cc4F)CC3)c2)no1 (stereo not given)
active: growth inhibition [1] 95% | growth inhibition [4] 92%
inactive: inhibition [2] 19% | inhibition [3] -1% | outcome [5] | outcome [6] | outcome [7] | outcome [8]

COc1ccc2nccc([C@@H](O)CN3CCC(NCc4cnc5snnc5c4)C(F)C3)c2c1 (stereo not given in full)
active: growth inhibition [1] 88% | growth inhibition [4] 83%
inactive: inhibition [2] 13% | inhibition [3] 2% | outcome [5] | outcome [6] | outcome [7] | outcome [8]

CCCCCCn1c2c(c(=N)c3c1CCC3)CCC2
inactive: inhibition [2] 32% | inhibition [3] -3% | outcome [5] | outcome [6] | outcome [7] | outcome [8]
active: growth inhibition [1] 83% | growth inhibition [4] 97%

Cc1cc(=O)[nH]c(-n2nc(C)cc2NC(=O)C2(c3ccc(Cl)cc3)CCCC2)n1
active: growth inhibition [1] 97% | growth inhibition [4] 96%
inactive: inhibition [2] 30% | inhibition [3] 5% | outcome [5] | outcome [6] | outcome [7] | outcome [8]
